According to PubChem BioAssay:

test: Plasmodium falciparum growth inhibition, primary screen, strain 3D7, DAPI fluorescence, 100 nL (AID 1184);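 note: parasites grown inside human red blood cells in medium with human serum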; conditions: P. falciparum 3D7 growth, 3 d, higher = more signal

First: C=CC[C@H](O)c1ccc(O)c(F)c1
Second: CCCCC(=C=CC[C@@H](O)c1ccccc1OCCO)C[C@@H](O)c1ccccn1
The z-score of the first is higher: -0.418 for the first, -1.48 for the second.

Going from COc1ccc([Si](C)(C)[C@@H]2[C@@H](CC(=O)N3Cc4ccccc4C[C@H]3CO)O[C@]3(C(=O)N(Cc4ccc(I)cc4)c4ccccc43)[C@H]2C)cc1 to COc1ccc([Si](C)(C)[C@H]2[C@H](CC(=O)N(CCO)Cc3ccccc3)O[C@@]3(C(=O)N(Cc4ccc(N5C(=O)c6cccc7cccc5c67)cc4)c4ccccc43)[C@@H]2C)cc1, the z-score rises from -2.83 to -2.11.

Compared with C=C(C(=O)CC[C@@H](OC(=O)c1ccccc1-c1ccccc1C(=O)O)c1ccc(CO)o1)C(C)C, C=C(C(=O)CC[C@@H](OC(=O)c1ccccc1-c1ccccc1C(=O)O)c1ccc(OCCO)cc1)C(C)C is lower in z-score: 1.88 for the first, -2.12 for the second.

First: CC1CC/C=C\[C@H]2OC34C=CCN(C(C)C)C(=O)[C@H]3N(C(C)CO)C(=O)[C@@H]4C2C(=O)O1 (stereo partly specified)
Second: CN1C2C=C(c3ccc(CO)cc3)C(C3C(=O)N(C(N)=O)C(=O)C32)C1C1CC1 (stereo unspecified)
The z-score of the first is higher: -0.577 for the first, -0.854 for the second.

Going from O=C1O[C@H](c2ccccc2)[C@H](c2ccccc2)N2[C@H]1[C@@H](C(=O)O)[C@]1(C(=O)Nc3ccccc31)[C@H]2c1ccc(OCCO)cc1 to COC(=O)C(CC#Cc1ccc2c(c1)[C@]1(C(=O)N2)[C@H](C(=O)N2CCCCCCC2)[C@H]2C(=O)O[C@H](c3ccccc3)[C@H](c3ccccc3)N2[C@@H]1c1ccc(OCCO)cc1)C(=O)OC, the z-score falls from -0.443 to -2.14.

Compared with CC(C)c1ccc(NN2C(C(O)C3CCCCC3)C=CC3C(=O)N(c4ccccc4)C(=O)C32)cc1 (stereo unspecified), O=C1C2C=CC(C(O)C3CCCCC3)N(Nc3ccccc3F)C2C(=O)N1c1ccccc1 (stereo unspecified) is lower in z-score: 0.142 for the first, -0.193 for the second.

Compared with CC(C)N1C(=O)[C@@]2(Cc3ccccc31)c1ccccc1C(=O)N(Cc1ccccc1C(F)(F)F)[C@H]2c1ccc(CO)cc1, COCCCNC(=O)[C@@]1(Cc2ccccc2I)c2ccccc2C(=O)N(Cc2ccccc2C(F)(F)F)[C@H]1c1ccc(CO)cc1 is lower in z-score: -0.35 for the first, -0.821 for the second.

First: C=C(CCCC)/C(=C/C[C@@H](OC(C)=O)c1ccc(OCCO)cc1)c1cc(C(=O)OC)ccc1OC
Second: C=C(C(=O)CC[C@@H](OC(=O)c1ccccc1-c1ccccc1C(=O)O)c1cccc(OCCO)c1)C(C)C
The z-score of the first is lower: -3.06 for the first, -2.01 for the second.

Going from C=CCOC(=O)[C@H]1[C@@H]2C(=O)O[C@@H](c3ccccc3)[C@@H](c3ccccc3)N2[C@@H](c2ccc(OCCOC(=O)[C@H]3C[C@H]4C(=O)NCC(=O)N4[C@H]3c3ccc(O)cc3)cc2)[C@]12C(=O)Nc1ccccc12 to COC(=O)C(CC#Cc1ccc2c(c1)[C@]1(C(=O)N2)[C@H](C(=O)NC[C@H](O)c2ccccc2)[C@H]2C(=O)O[C@H](c3ccccc3)[C@H](c3ccccc3)N2[C@@H]1c1ccc(O)cc1)C(=O)OC, the z-score rises from -1.56 to -1.05.

First: C=CCNC(=O)[C@@H]1[C@H]2C(=O)O[C@H](c3ccccc3)[C@H](c3ccccc3)N2[C@H](c2ccc(O)cc2)[C@@]12C(=O)N(C(=O)OCCOC)c1ccc(C#CCC(C(=O)OC)C(=O)OC)cc12
Second: COCCOC(=O)N1C(=O)[C@@]2(c3cc(C#CCC(C(=O)OC)C(=O)OC)ccc31)[C@H](C(=O)N1CCc3cc(OC)c(OC)cc3C1)[C@H]1C(=O)O[C@H](c3ccccc3)[C@H](c3ccccc3)N1[C@@H]2c1ccccc1OCCO
The z-score of the first is higher: -1.7 for the first, -2.12 for the second.

Compared with COC(=O)[C@]1(Cc2ccccc2CN=[N+]=[N-])N=C(c2ccc(OCCCO)cc2)O[C@@H]1c1ccccc1N=[N+]=[N-], [N-]=[N+]=NCc1ccccc1C[C@@]1(C(N)=O)N=C(c2ccc(OCCCO)cc2)O[C@@H]1c1ccccc1N=[N+]=[N-] is lower in z-score: -2.04 for the first, -2.41 for the second.

Going from COC(=O)C(CC#Cc1ccc2c(c1)[C@]1(C(=O)N2)[C@H](c2ccccc2OCCO)N2[C@H](c3ccccc3)[C@H](c3ccccc3)OC(=O)[C@H]2[C@@H]1C(=O)N1CCN(c2ncccn2)CC1)C(=O)OC to COCCOC(=O)N1C(=O)[C@@]2(c3cc(C#CC4=CCCCC4)ccc31)[C@H](C(=O)N1CCCCCCC1)[C@H]1C(=O)O[C@H](c3ccccc3)[C@H](c3ccccc3)N1[C@@H]2c1ccccc1OCCO, the z-score rises from -2.27 to -2.04.

First: C=CC[C@]1(C(=O)NCCN2CCOCC2)N=C(c2ccc(OCCCO)cc2)O[C@H]1c1ccccc1
Second: O=C(N1CCOCC1)[C@]1(CCS(=O)(=O)c2ccccc2)N=C(c2ccc(OCCCO)cc2)O[C@@H]1c1ccccc1
The z-score of the first is higher: -0.188 for the first, -2.21 for the second.

Going from CN(C)C(=O)[C@]1(CCS(=O)(=O)c2ccccc2)N=C(c2ccc(OCCCO)cc2)O[C@@H]1c1ccccc1CN=[N+]=[N-] to COCCCNC(=O)[C@@]1(CCC(=O)OC(C)(C)C)N=C(c2ccc(OCCCO)cc2)O[C@H]1c1ccccc1, the z-score rises from -2.13 to -0.0488.

Going from C=CCC(OC(C)=O)[C@@H]1[C@@H](N(Cc2cccc3ccccc23)C(=O)c2ccc(C)cc2)c2cc(OCCCO)ccc2N1C(=O)Cc1ccc2ccccc2c1 (stereo partly specified) to COc1ccc(CCNC(=O)[C@@]2(c3ccc([N+](=O)[O-])cc3)CC(=O)N(C3CCCCC3)[C@@H]2c2ccc(CO)cc2I)cc1, the z-score falls from -0.145 to -1.96.

Compared with O=C(O)C1=CC[C@H]2C(=O)N(c3ccccc3)C(=O)[C@@H]12, CC[C@@H]1C=C(C(=O)O)[C@H](c2cccc(Cl)c2)N1S(=O)(=O)c1ccc(C)cc1 is higher in z-score: 0.0472 for the first, 1.85 for the second.

Going from COc1c(C)cc(-c2nc(-c3ccccc3)c3c(c2C)CO[Si]3(C(C)C)C(C)C)cc1C to CC[C@@H](O[Si](C#C[Si](C(C)C)(C(C)C)C(C)C)(C(C)C)C(C)C)c1cn([C@H](CO)Cc2ccccc2)nn1, the z-score rises from -2.79 to -0.348.

Going from CN(C)CCCC[C@@H]1NC(=O)[C@H]2C[C@@H](C(=O)NCCCCCCNC(=O)CS)[C@@H](c3cccc(OCCO)c3)N2C1=O to CN1C(=O)C2C(C1=O)C1C=C(CCCO)C2C(C2CC2)N1C (stereo unspecified), the z-score falls from 0.162 to 0.119.
